Experimental data: the supplement of paper PMC10849652
Targets with a hit are over-represented here; the source holds about 7,900 in all. About 0.6% of all pairs of compound and target were hits.

compound: CC1=C2C(=CC=C1)N=C(N(C2=O)C3=CC=CC=C3C)CN4C=NC5=C(N=CN=C54)N; experiment: log2 fold change, soluble protein after heating vs DMSO (PISA); higher = thermal stabilisation; K562 cells, 10 uM, 30 min; active = over 0.2 and 3.5 SD of the protein, either way, in both replicates (recomputed)
Outline: (§1)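 Aliquots of K562 cells (2×10^6 cells/mL) treated with 10 μM compound for 30 min were heated for 3 min over 48°C-58°C. After pooling and extraction in PBS with 0.5% NP-40 at 4°C, soluble protein from a 21,000xg, 90 min spin was quantified by TMTpro 16plex LC-MS/MS with channel sums equalised. Thermal stability is expressed against control samples, from duplicates, as a log2 fold change.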

UniProt O15121, sequence (O15121 whole entry, looked up): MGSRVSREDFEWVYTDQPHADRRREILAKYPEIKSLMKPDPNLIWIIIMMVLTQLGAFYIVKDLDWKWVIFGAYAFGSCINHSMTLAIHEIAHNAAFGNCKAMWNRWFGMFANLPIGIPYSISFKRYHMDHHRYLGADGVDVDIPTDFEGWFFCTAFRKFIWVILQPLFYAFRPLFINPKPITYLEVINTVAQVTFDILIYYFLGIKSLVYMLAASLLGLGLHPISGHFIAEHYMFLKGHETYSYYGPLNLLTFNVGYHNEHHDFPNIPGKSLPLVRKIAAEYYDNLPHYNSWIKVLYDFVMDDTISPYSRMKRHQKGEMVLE
UniProt Q8N128, sequence (Q8N128 whole entry, looked up): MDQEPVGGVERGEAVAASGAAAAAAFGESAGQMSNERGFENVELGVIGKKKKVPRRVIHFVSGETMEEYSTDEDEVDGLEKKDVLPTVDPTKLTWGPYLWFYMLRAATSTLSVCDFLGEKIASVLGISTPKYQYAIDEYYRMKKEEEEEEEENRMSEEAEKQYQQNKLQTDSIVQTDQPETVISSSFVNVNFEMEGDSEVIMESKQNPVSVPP
UniProt Q5W0V3, sequence (Q5W0V3 whole entry, looked up): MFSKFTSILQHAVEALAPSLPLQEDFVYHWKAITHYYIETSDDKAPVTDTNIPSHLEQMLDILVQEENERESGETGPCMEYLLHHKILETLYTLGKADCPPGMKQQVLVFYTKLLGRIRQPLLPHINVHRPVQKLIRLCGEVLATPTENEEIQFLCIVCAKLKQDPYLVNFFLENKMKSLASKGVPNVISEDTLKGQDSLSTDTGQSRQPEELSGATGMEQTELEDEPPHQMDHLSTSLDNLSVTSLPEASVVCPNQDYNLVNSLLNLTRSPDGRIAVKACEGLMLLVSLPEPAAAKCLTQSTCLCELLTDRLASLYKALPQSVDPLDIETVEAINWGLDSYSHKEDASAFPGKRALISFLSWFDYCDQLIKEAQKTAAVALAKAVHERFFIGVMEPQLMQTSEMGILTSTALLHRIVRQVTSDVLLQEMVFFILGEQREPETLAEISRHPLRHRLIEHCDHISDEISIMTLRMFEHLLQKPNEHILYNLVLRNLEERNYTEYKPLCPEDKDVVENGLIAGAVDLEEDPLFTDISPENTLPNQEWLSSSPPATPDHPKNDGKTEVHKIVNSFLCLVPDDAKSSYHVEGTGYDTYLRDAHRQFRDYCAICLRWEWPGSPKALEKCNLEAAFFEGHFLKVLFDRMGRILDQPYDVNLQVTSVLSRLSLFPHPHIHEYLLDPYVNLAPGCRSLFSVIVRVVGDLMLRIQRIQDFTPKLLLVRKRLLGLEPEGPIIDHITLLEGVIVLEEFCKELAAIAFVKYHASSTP
UniProt Q16254, sequence (Q16254 whole entry, looked up): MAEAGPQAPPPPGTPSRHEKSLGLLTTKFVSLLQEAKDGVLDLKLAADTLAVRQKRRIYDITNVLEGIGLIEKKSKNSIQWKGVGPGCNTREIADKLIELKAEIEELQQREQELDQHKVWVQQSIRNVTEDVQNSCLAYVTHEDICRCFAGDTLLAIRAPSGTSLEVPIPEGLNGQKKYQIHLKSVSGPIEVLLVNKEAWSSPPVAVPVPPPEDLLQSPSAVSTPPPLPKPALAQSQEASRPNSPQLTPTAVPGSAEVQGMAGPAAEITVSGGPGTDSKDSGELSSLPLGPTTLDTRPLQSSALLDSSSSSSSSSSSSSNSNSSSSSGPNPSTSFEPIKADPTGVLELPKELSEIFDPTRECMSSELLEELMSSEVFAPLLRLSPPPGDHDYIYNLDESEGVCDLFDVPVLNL
UniProt Q9NX74, sequence (Q9NX74 whole entry, looked up): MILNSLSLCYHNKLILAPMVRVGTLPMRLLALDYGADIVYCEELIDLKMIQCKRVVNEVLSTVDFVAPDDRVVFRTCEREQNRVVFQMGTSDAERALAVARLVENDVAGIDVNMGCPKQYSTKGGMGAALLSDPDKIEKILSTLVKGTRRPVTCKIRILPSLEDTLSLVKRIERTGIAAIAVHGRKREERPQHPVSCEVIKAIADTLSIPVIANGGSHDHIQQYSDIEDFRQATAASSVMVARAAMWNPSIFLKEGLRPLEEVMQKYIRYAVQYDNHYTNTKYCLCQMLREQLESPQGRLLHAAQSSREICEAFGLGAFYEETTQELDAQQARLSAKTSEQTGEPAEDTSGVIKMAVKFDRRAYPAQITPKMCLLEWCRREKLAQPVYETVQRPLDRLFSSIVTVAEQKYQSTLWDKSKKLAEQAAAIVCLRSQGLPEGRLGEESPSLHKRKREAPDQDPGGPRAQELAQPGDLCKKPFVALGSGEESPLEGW
UniProt Q9NZN4, sequence (Q9NZN4 whole entry, looked up): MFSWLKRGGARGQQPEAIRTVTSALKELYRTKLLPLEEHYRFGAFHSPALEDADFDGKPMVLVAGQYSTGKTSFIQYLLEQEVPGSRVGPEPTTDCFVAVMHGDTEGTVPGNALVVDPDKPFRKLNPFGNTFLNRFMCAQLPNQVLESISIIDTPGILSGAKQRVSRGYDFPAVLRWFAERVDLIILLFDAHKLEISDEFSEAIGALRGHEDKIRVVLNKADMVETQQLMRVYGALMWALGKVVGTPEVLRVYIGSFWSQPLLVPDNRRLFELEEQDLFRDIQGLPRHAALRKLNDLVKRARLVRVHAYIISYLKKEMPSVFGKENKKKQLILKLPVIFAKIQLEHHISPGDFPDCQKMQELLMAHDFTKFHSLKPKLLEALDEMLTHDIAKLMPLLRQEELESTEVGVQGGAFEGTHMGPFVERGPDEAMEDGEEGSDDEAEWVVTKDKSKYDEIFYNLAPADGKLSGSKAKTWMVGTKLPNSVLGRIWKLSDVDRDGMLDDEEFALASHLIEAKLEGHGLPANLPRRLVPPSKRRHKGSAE
UniProt Q5NDL2, sequence (Q5NDL2 whole entry, looked up): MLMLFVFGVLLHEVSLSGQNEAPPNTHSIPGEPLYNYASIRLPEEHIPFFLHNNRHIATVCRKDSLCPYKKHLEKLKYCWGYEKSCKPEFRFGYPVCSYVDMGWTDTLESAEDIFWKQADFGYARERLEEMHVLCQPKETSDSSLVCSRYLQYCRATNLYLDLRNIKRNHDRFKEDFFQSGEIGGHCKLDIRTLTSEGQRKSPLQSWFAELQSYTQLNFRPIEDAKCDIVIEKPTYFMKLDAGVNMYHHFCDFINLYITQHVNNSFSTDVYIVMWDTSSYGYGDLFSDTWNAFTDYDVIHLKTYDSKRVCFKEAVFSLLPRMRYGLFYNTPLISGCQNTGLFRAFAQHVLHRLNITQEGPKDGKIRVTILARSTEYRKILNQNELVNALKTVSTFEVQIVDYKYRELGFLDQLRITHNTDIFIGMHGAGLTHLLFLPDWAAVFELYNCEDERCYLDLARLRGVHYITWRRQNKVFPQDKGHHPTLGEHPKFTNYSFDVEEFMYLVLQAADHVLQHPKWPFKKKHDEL
UniProt Q9NWS6, sequence (Q9NWS6 whole entry, looked up): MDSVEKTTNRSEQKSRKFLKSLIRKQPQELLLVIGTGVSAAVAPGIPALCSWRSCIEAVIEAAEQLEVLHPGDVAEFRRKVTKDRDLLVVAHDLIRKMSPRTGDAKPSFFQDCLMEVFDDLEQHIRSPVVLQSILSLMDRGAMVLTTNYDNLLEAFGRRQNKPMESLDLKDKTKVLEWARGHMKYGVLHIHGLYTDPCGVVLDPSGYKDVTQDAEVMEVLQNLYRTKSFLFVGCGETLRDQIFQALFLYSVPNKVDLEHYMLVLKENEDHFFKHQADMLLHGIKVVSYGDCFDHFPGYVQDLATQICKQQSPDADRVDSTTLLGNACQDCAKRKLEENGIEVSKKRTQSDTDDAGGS
UniProt Q96EV8, sequence (Q96EV8 whole entry, looked up): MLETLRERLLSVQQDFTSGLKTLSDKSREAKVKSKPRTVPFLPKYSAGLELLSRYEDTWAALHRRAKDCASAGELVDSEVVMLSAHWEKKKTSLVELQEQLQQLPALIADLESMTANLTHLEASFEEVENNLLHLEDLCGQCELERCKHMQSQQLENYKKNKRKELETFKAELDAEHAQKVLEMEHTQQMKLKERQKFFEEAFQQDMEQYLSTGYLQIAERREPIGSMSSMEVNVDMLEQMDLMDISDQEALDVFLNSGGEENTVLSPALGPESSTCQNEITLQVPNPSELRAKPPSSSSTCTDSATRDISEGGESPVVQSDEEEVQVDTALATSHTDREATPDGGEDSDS
UniProt Q96F86, sequence (Q96F86 whole entry, looked up): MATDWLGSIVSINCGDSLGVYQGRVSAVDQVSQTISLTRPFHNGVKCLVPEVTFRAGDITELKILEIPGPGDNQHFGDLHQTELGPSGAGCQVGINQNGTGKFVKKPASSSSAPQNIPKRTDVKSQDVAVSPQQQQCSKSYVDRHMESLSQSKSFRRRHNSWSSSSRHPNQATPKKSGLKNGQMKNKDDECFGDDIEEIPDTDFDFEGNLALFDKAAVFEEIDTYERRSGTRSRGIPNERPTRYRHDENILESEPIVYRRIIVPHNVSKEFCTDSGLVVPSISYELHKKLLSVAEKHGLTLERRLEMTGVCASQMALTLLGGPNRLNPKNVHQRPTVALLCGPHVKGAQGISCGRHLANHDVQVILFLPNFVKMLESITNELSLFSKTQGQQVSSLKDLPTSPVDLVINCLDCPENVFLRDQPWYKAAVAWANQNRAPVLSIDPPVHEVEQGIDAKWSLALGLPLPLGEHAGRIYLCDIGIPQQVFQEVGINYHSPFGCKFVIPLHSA
UniProt Q9H2P9, sequence (Q9H2P9 whole entry, looked up): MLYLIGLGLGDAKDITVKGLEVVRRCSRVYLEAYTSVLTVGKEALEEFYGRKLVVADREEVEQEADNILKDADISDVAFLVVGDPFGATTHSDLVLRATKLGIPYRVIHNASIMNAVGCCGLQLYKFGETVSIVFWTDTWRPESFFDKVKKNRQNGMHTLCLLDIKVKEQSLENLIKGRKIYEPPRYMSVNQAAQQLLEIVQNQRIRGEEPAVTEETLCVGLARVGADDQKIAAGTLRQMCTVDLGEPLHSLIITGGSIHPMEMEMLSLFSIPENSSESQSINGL
UniProt Q8N8J7, sequence (Q8N8J7 whole entry, looked up): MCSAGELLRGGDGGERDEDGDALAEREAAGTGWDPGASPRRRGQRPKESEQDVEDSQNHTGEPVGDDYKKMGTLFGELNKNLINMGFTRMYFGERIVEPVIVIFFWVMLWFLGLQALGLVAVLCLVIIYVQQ

| Target | log2 fold change |
| --- | --- |
| EEA1 (UniProt Q15075) | 0.011 (inactive) |
| FAM118A (UniProt Q9NWS6) | -0.102 (inactive) |
| FADS1, A0A0A0MR51 | 0.026 (inactive) |
| DDX4 (UniProt Q9NQI0) | 0.213 (inactive) |
| DUS3L (UniProt Q96G46) | -0.057 (inactive) |
| DHRS7B (UniProt Q6IAN0) | -0.001 (inactive) |
| DNAJC1 (UniProt Q96KC8) | 0.08 (inactive) |
| EGR1 (UniProt P18146) | -0.097 (inactive) |
| FAM160B1 (UniProt Q5W0V3) | -0.01 (inactive) |
| EXOC5 (UniProt O00471) | 0.07 (inactive) |
| EEF1D isoform 2 (UniProt P29692) | 0.073 (inactive) |
| ELOVL5 isoform 2 (UniProt Q9NYP7) | 0.016 (inactive) |
| DSN1 (UniProt Q9H410) | 0.059 (inactive) |
| DTNBP1 (UniProt Q96EV8) | 0.02 (inactive) |
| ETNK1 (UniProt Q9HBU6) | 0.071 (inactive) |
| CUTA isoform 2 (UniProt O60888) | -0.289 (inactive) |
| ESYT1 isoform 2 (UniProt Q9BSJ8) | 0.018 (inactive) |
| DHPS (UniProt P49366) | -0.014 (inactive) |
| FAM241A (UniProt Q8N8J7) | 0.041 (inactive) |
| ECH1 (UniProt Q13011) | 0.086 (inactive) |

| Target | log2 fold change |
| --- | --- |
| DUS2 (UniProt Q9NX74) | 0.109 (inactive) |
| EIF4E2 (UniProt O60573) | -0.007 (inactive) |
| DDOST (UniProt P39656) | -0.078 (inactive) |
| EDC3 (UniProt Q96F86) | 0.019 (inactive) |
| E2F4 (UniProt Q16254) | 0.098 (inactive) |
| EHD2 (UniProt Q9NZN4) | 0.022 (inactive) |
| EEF1A1 (UniProt P68104) | -0.097 (inactive) |
| DBR1 (UniProt Q9UK59) | 0 (inactive) |
| CTSB (UniProt P07858) | 0.019 (inactive) |
| DPH5 isoform 5 (UniProt Q9H2P9) | 0.092 (inactive) |
| CUX1 isoform 3 (UniProt P39880) | 0.034 (inactive) |
| EGLN1 (UniProt Q9GZT9) | 0.013 (inactive) |
| DEGS1 (UniProt O15121) | -0.001 (inactive) |
| FAM177A1 isoform 2 (UniProt Q8N128) | 0.17 (inactive) |
| CTU1 (UniProt Q7Z7A3) | 0.052 (inactive) |
| EDC4 (UniProt Q6P2E9) | 0.075 (inactive) |
| DHX36 (UniProt Q9H2U1) | -0.094 (inactive) |
| EOGT (UniProt Q5NDL2) | 0.056 (inactive) |
| DNAJB1 (UniProt P25685) | 0.066 (inactive) |

compound: Cc1sc2c(c1C)C(c1ccc(Cl)cc1)=N[C@@H](CC(=O)OC(C)(C)C)c1nnc(C)n1-2; experiment: as above
Outline: as §1

| Target | log2 fold change |
| --- | --- |
| EEA1 (UniProt Q15075) | 0.021 (inactive) |
| FAM118A (UniProt Q9NWS6) | -0.021 (inactive) |
| FADS1, A0A0A0MR51 | -0.005 (inactive) |
| DDX4 (UniProt Q9NQI0) | 0.274 (inactive) |
| DUS3L (UniProt Q96G46) | -0.007 (inactive) |
| DHRS7B (UniProt Q6IAN0) | -0.018 (inactive) |
| DNAJC1 (UniProt Q96KC8) | -0.015 (inactive) |
| EGR1 (UniProt P18146) | 0.705 (inactive) |
| FAM160B1 (UniProt Q5W0V3) | -0.022 (inactive) |
| EXOC5 (UniProt O00471) | 0.066 (inactive) |
| EEF1D isoform 2 (UniProt P29692) | 0.012 (inactive) |
| ELOVL5 isoform 2 (UniProt Q9NYP7) | -0.074 (inactive) |
| DSN1 (UniProt Q9H410) | 0.045 (inactive) |
| DTNBP1 (UniProt Q96EV8) | 0.001 (inactive) |
| ETNK1 (UniProt Q9HBU6) | -0.092 (inactive) |
| CUTA isoform 2 (UniProt O60888) | -0.123 (inactive) |
| ESYT1 isoform 2 (UniProt Q9BSJ8) | 0.008 (inactive) |
| DHPS (UniProt P49366) | 0.013 (inactive) |
| FAM241A (UniProt Q8N8J7) | 0 (inactive) |
| ECH1 (UniProt Q13011) | -0.114 (inactive) |

| Target | log2 fold change |
| --- | --- |
| DUS2 (UniProt Q9NX74) | -0.087 (inactive) |
| EIF4E2 (UniProt O60573) | -0.06 (inactive) |
| DDOST (UniProt P39656) | -0.022 (inactive) |
| EDC3 (UniProt Q96F86) | 0.063 (inactive) |
| E2F4 (UniProt Q16254) | 0.022 (inactive) |
| EHD2 (UniProt Q9NZN4) | -0.019 (inactive) |
| EEF1A1 (UniProt P68104) | 0.125 (inactive) |
| DBR1 (UniProt Q9UK59) | 0.017 (inactive) |
| CTSB (UniProt P07858) | -0.024 (inactive) |
| DPH5 isoform 5 (UniProt Q9H2P9) | -0.009 (inactive) |
| CUX1 isoform 3 (UniProt P39880) | -0.009 (inactive) |
| EGLN1 (UniProt Q9GZT9) | 0.008 (inactive) |
| DEGS1 (UniProt O15121) | 0.122 (inactive) |
| FAM177A1 isoform 2 (UniProt Q8N128) | -0.002 (inactive) |
| CTU1 (UniProt Q7Z7A3) | -0.006 (inactive) |
| EDC4 (UniProt Q6P2E9) | 0.023 (inactive) |
| DHX36 (UniProt Q9H2U1) | 0.091 (inactive) |
| EOGT (UniProt Q5NDL2) | -0.032 (inactive) |
| DNAJB1 (UniProt P25685) | -0.003 (inactive) |
